Assay outcomes (PubChem)
Only some compounds are listed: those with a hit (about 2.2% of all), similar ones and a draw of the others.
BaF3 tox – parental Ba/F3 cell viability inhibition, counter-screen for JAK2V617F inhibitor project, murine pro-B, CellTiter-Glo luminescence; CellTiter-Glo ATP luminescence; inhibition, % at 5.6 µM; 220,000 compounds, 1.1% hits; AID 1486, 2009;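 active = inhibition above a per-campaign cutoff, the mean inhibition of all tested compounds plus 3 SD, cut at about 27% in these data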;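 note: 0% = DMSO wells and 100% = JAK Inhibitor I control wells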
APP transl inh – inhibitors of APP translation via 5'UTR reporter, primary screen, APP 5'UTR luciferase, SH-SY5Y cells. SH-SY5Y APP 5'UTR-luciferase reporter, luminescence. inhibition, % at 2 µM. 190,000 compounds, 0.82% hits;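 active = inhibition above a set limit, derived from the sample mean plus 3 SD, cut at about 45% in these data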
KLF5 inh – KLF5 expression inhibitors, primary screen, DLD-1 cells, luminescence | DLD-1 KLF5 promoter-luciferase reporter | 290,000 compounds, 0.23% hits | inhibition, % at 5 µM | AID 1700, 2009;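 active = inhibition above a per-plate limit of that plate's mean compound inhibition plus 3 SD, cut at about 60% in these data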;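 note: 0% = DMSO wells and 100% = LY294002 at 200 µM; higher means less KLF5 promoter-driven luciferase light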
Ba/F3 V617F tox – reduced viability of JAK2V617F-dependent Ba/F3 cells, primary screen, JAK2V617F inhibitor project, cell-based, Ba/F3 EpoR-JAK2V617F, luminescence. ATP luminescence. inhibition, % at 5.6 µM. 220,000 compounds, 1.1% hits. AID 1446, 2008;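 active = inhibition above the campaign mean plus 3 SD over all tested compounds, cut at about 24% in these data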;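 note: cytokine-independent growth of Ba/F3 cells driven by EpoR plus mutant JAK2; 0% = DMSO-treated cells and 100% = JAK inhibitor I control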
IEC-6 tox – cytotoxicity in IEC-6 intestinal epithelial cells, primary screen, cytotoxicity control for KLF5 inhibitor project, cell-based, luminescence; IEC-6 cytotoxicity, luminescence viability; inhibition, % at 5 µM; 290,000 compounds, 0.78% hits; AID 1825, 2009; in the data active = inhibition above about 22%;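 note: 0% = plate median of test compound wells and 100% = cytotoxic reference compound wells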
aSyn 5UTR inh – MLPCN primary screen, SNCA 5' untranslated region; inhibition, % (tested at 7.5 µM); 300,000 compounds, 0.82% hits; AID 1813, 2009; alpha-synuclein 5'UTR reporter, inhibitor activity; in the data active = inhibition above about 60%;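 note: H4 neuroglioblastoma cells stably carrying SNCA 5'UTR luciferase fusion; 0% = DMSO wells and 100% = positive control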
* hit, by the source's call.

Screening Cc1nc(Nc2nc3c(c(=O)[nH]2)CCC3)nc2ccccc12 returned aSyn 5UTR inh 126*.
`N#CC1=C2SCN(c3ccccc3)CN2C(=O)CC1c1ccccc1Cl` (configuration not stated) gave BaF3 tox 39*, APP transl inh 0, KLF5 inh -13, Ba/F3 V617F tox 2, IEC-6 tox 5 and aSyn 5UTR inh -16.
CCOc1ccc(N/C=C/C(=O)c2ccccc2)c([N+](=O)[O-])c1 was read as BaF3 tox 5, APP transl inh -157, KLF5 inh -112, Ba/F3 V617F tox 3, IEC-6 tox 2 and aSyn 5UTR inh 87*.
`CC(=O)N1CCN(S(=O)(=O)c2cccc(C(=O)NCCc3ccc(Cl)cc3)c2)CC1` gave aSyn 5UTR inh 16.
For O=C(NC(c1ccc(Cl)cc1)c1cc(Cl)c2cccnc2c1O)c1cccnc1 (configuration not stated) the results were BaF3 tox 9, APP transl inh 79*, KLF5 inh -14, Ba/F3 V617F tox 4, IEC-6 tox 5 and aSyn 5UTR inh 98*.
Cc1ccn2c(C(=O)NNC(=O)Nc3ccc(Cl)cc3)c(C)nc2c1 was read as KLF5 inh 2 and IEC-6 tox 2.
Screening O/N=C/c1cccc[n+]1CCCCCC[n+]1ccccc1/C=N/O returned KLF5 inh -16, IEC-6 tox -3 and aSyn 5UTR inh -1.
For Cc1ccc[n+](Cc2ccc([N+](=O)[O-])cc2)c1 the results were BaF3 tox 11, APP transl inh -16, KLF5 inh -28, Ba/F3 V617F tox 2, IEC-6 tox 0 and aSyn 5UTR inh 9.
For Cc1nc2cc(NC(=O)c3ccc(Cl)cc3)ccc2n1C the results were KLF5 inh -82, IEC-6 tox -2 and aSyn 5UTR inh -35.
COCCn1c(=O)[nH]c2cc(C(=O)N3CCN(c4cccc(C)c4C)CC3)ccc2c1=O was read as KLF5 inh 5, IEC-6 tox 8 and aSyn 5UTR inh 31.
Screening CCCCOc1ccc(CSCCN=C(N)N)cc1 returned BaF3 tox 76*, APP transl inh -41, KLF5 inh -21, Ba/F3 V617F tox 38*, IEC-6 tox 2 and aSyn 5UTR inh -58.
`CCOc1cc(C(C(=O)NCC2CCCO2)N(C(=O)Cn2nnc3ccccc32)c2ccccc2C(C)=O)ccc1O` (configuration not stated) gave KLF5 inh -15, IEC-6 tox -4 and aSyn 5UTR inh -13.
Screening Cc1n[nH]c(=O)nc1NC1CCCCC1 returned BaF3 tox 2, APP transl inh 60*, KLF5 inh 1, Ba/F3 V617F tox -1, IEC-6 tox 0 and aSyn 5UTR inh 11.
COC(=O)c1ccccc1NC(=O)C1CCN(c2ncnc3c2nc2n3CCCCC2)CC1 was read as KLF5 inh 4, IEC-6 tox 3 and aSyn 5UTR inh 28.
Screening COCCOC(=O)c1c(C)oc2ccc(OS(C)(=O)=O)cc12 returned BaF3 tox 5, APP transl inh 7, KLF5 inh 2, Ba/F3 V617F tox -2, IEC-6 tox 2 and aSyn 5UTR inh -4.
Cc1cc(C(=O)N/N=C/c2ccc([N+](=O)[O-])s2)n[nH]1 was read as BaF3 tox 3, KLF5 inh 12, Ba/F3 V617F tox 6, IEC-6 tox 3 and aSyn 5UTR inh 79*.
O=C(c1ccc(CS(=O)Cc2ccc(Cl)cc2)o1)N1CCN(c2cccc(Cl)c2)CC1 (configuration not stated) was read as KLF5 inh -9, IEC-6 tox -3 and aSyn 5UTR inh -5.
`COc1cc(-n2c(C)nc3cc(C(=O)N4CCOCC4)ccc32)cc(OC)c1OC` gave BaF3 tox 91*, APP transl inh 3, KLF5 inh -25, Ba/F3 V617F tox -2, IEC-6 tox 0 and aSyn 5UTR inh 7.
CC(C(=O)Nc1ccc(N2CCOCC2)cc1)N1C(=O)c2ccccc2C1=O (configuration not stated) was read as BaF3 tox 6, APP transl inh 16, KLF5 inh -36, Ba/F3 V617F tox -2, IEC-6 tox 0 and aSyn 5UTR inh 27.
For Cc1ccccc1C(=O)O/N=C/c1c(N2CCOCC2)n(C)c2ccccc12 the results were BaF3 tox -3, APP transl inh 30, KLF5 inh -39, Ba/F3 V617F tox 1, IEC-6 tox -4 and aSyn 5UTR inh 87*.
`CC(C)Cn1cnc2c1c(=O)n(CC(=O)NC(=O)NC(C)(C)C)c(=O)n2Cc1ccccc1` gave KLF5 inh -28, IEC-6 tox 6 and aSyn 5UTR inh 28.
`CCCCSc1nnc(-c2ccc(C)cc2)n1C` gave BaF3 tox 35*, APP transl inh -38, KLF5 inh -41, Ba/F3 V617F tox 31*, IEC-6 tox 5 and aSyn 5UTR inh -109.
For c1coc(CNc2nc(-c3cccs3)cs2)c1 the results were BaF3 tox 3, APP transl inh -40, KLF5 inh -54, Ba/F3 V617F tox 1, IEC-6 tox 3 and aSyn 5UTR inh 107*.
`CCc1nnc(NC(=O)c2cccc(C(=O)Nc3nnc(CC)s3)n2)s1` gave BaF3 tox 12, APP transl inh 85*, KLF5 inh 54, Ba/F3 V617F tox 3, IEC-6 tox 93* and aSyn 5UTR inh 66*.
For Cc1ccc(-c2nc(CS(=O)(=O)CC(=O)NCCN3CCCC3)c(C)o2)cc1 the results were KLF5 inh -7, IEC-6 tox -8 and aSyn 5UTR inh 16.
COc1ccc(OC(C)C(=O)NC(C)c2ccccc2)cc1 (configuration not stated) was read as KLF5 inh -26, IEC-6 tox -5 and aSyn 5UTR inh 10.
Screening COCCNC(=O)C1CC(c2ccccc2C(F)(F)F)=NO1 (configuration not stated) returned aSyn 5UTR inh -15.
Screening COc1cccc(OC)c1C(=O)NCCc1ccccc1 returned aSyn 5UTR inh 10.
COc1ccc(-n2c(-c3ccccc3)nnc2-c2ccc(Cl)cc2)cc1 was read as BaF3 tox 2, APP transl inh -14, KLF5 inh 6, Ba/F3 V617F tox -1, IEC-6 tox -8 and aSyn 5UTR inh 1.
For CN1/C(=C\C(=O)COC(=O)Cn2nnc(-c3ccccc3)n2)C(C)(C)c2ccccc21 the results were BaF3 tox 63*, APP transl inh 15, KLF5 inh -19, Ba/F3 V617F tox 63*, IEC-6 tox 3 and aSyn 5UTR inh 31.
For O=c1nc(SCc2c(F)cccc2Cl)nc(-c2ccc(Cl)cc2)[nH]1 the results were BaF3 tox 40*, KLF5 inh -21, Ba/F3 V617F tox -2, IEC-6 tox -5 and aSyn 5UTR inh -1.
Screening Oc1ccccc1C1Nc2cccc3cccc(c23)N1 returned BaF3 tox 0, APP transl inh -10, KLF5 inh -19, Ba/F3 V617F tox -4, IEC-6 tox 4 and aSyn 5UTR inh 2.
